This passage reports binding signal results from publication PMC7862700, “An all-to-all approach to the identification of sequence-specific readers for epigenetic DNA modifications on cytosine”.

What all share (assay): DAPPL (digital affinity profiling via proximity ligation, sequencing); 10 mM Tris-HCl pH 7.5, 50 mM NaCl, 1 mM DTT, 4% glycerol, room temperature, 30 min; GST-TFs on glutathione beads, 16-mer random dsDNA library, 0.1% formaldehyde crosslink after washing; high values mean tight binding
Holding throughout (details): protein: recombinant; tags: N-terminal GST; dsDNA, one strand shown

One experiment deals with T1, FLI1 (Homo sapiens, UniProt Q01543 1-452).
T1 sequence: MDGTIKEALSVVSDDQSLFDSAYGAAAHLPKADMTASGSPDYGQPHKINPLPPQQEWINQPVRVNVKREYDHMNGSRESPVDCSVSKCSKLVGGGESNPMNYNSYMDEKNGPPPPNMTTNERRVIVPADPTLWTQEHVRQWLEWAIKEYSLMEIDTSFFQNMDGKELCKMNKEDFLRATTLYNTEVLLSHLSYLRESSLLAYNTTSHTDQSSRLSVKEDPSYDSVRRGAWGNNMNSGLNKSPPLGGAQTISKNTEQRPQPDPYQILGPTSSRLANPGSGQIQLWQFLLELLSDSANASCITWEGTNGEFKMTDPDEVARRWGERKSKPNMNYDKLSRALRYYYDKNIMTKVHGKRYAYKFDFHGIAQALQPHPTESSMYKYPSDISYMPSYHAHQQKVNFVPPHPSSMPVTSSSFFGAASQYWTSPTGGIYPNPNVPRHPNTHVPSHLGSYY
The method, boiled down:
(§1)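 A tag-only sample was pooled with DNA-barcoded human transcription factors that had been expressed in yeast as GST fusions and captured on glutathione beads. The pools were incubated for 30 min at room temperature with 200 nmole of a random double-stranded 16-mer DNA library in Tris/NaCl/DTT/glycerol buffer, then washed, crosslinked with 0.1% formaldehyde, proximity-ligated (BsaI/T4 ligase, 1 h, 37 °C), PCR-amplified and sequenced on an Illumina NextSeq500. Binding signal is each hexamer's read frequency for a factor divided by its frequency for the tag-only sample.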

Another experiment addresses T2, ELK1 (Homo sapiens, UniProt P19419 1-428).
T2 sequence: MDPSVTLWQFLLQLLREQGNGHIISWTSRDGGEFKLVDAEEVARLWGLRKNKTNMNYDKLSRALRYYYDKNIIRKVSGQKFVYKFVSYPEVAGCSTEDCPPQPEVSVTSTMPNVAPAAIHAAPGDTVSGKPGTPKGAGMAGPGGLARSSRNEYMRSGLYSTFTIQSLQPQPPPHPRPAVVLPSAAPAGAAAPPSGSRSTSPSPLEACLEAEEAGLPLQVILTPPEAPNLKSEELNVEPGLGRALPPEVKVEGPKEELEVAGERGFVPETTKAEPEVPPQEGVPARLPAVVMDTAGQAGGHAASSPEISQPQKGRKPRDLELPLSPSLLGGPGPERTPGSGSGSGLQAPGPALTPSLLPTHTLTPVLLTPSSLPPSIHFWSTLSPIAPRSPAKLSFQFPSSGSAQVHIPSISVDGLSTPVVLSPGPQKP
The method, boiled down:
as §1

For another experiment, the target named is T3, GABPA (Homo sapiens, UniProt Q06546 1-454).
T3 sequence: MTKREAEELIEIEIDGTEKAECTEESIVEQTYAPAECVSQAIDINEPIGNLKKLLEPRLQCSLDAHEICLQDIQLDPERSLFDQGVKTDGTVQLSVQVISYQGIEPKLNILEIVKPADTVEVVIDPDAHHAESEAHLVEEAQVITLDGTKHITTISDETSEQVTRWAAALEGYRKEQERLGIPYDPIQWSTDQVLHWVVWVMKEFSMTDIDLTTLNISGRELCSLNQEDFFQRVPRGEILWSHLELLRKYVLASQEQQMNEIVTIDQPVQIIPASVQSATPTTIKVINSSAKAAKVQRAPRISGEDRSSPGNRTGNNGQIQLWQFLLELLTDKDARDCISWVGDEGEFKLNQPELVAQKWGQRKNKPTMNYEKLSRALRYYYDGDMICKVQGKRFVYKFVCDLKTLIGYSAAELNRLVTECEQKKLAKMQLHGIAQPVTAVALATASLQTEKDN
The method, boiled down: as §1

The target of a further experiment is T4, ERG (Homo sapiens, UniProt P11308 1-479).
T4 sequence: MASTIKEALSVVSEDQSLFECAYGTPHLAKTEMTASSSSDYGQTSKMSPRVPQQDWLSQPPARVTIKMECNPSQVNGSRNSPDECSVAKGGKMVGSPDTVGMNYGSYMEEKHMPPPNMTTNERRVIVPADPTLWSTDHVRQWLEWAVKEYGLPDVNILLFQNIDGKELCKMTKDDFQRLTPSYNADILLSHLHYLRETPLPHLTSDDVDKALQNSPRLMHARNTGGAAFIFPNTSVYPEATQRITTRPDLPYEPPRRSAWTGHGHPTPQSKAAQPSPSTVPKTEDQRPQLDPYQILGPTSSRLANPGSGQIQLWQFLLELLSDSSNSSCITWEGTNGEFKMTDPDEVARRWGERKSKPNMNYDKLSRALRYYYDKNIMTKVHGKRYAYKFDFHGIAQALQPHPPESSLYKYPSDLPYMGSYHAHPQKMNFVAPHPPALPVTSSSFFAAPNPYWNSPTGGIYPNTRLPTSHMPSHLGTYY
The method, boiled down:
as §1

A further experiment concerns the target ELF1 (Homo sapiens, UniProt P32519 1-619). The method, boiled down:
as §1

Another experiment has as its target T5, EHF (Homo sapiens, UniProt Q9NZC4 1-300).
T5 sequence: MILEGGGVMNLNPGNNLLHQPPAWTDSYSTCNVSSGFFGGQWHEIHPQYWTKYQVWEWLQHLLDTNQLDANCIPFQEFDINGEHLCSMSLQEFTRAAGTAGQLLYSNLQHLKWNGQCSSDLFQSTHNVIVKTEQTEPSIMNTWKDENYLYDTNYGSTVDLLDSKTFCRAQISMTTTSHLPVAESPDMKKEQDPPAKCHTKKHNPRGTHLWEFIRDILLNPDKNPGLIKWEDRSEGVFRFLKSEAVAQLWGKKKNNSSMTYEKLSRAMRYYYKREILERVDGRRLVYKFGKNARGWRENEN
The method, boiled down:
as §1

The target in another experiment is SPI1 (Homo sapiens, UniProt P17947 1-270). The method, boiled down:
as §1

Another experiment concerns the target SPIB (Homo sapiens, UniProt Q01892 1-262). In short, it runs like this:
as §1

The target of another experiment is T6, ELK3 (Homo sapiens, UniProt P41970 1-407).
T6 sequence: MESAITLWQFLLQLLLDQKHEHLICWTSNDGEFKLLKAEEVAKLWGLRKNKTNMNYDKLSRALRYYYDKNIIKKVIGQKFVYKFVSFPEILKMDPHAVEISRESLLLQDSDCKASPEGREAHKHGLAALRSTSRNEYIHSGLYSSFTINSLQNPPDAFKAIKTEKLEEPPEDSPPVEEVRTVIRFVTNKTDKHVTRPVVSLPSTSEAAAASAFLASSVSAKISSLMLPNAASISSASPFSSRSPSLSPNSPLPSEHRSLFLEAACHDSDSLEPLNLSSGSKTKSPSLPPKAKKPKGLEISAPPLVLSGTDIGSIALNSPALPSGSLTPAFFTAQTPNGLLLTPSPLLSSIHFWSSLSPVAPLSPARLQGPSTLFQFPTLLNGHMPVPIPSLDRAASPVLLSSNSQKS
In short, it runs like this:
as §1

For the next experiment, the target named is T7, FEV (Homo sapiens, UniProt Q99581 1-238).
T7 sequence: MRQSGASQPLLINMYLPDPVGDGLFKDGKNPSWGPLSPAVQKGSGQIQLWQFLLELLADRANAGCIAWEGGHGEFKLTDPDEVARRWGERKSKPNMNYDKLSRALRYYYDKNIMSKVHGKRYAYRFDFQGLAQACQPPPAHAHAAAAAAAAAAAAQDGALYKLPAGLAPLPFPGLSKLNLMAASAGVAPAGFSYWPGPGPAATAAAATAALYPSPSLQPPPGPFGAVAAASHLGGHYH
In short, it runs like this: as §1

Another experiment has as its target ETV5 (Homo sapiens, UniProt P41161 1-510). The method, boiled down: as §1
Another experiment deals with T8, SPIC (Homo sapiens, UniProt Q8N5J4 1-248).
T8 sequence: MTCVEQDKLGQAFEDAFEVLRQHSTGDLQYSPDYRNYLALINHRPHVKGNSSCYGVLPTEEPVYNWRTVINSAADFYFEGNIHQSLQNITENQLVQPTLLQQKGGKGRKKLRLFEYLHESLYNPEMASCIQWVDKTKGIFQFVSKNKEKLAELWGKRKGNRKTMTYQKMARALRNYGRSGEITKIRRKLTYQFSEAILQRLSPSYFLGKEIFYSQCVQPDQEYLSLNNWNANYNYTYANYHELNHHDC
The method, boiled down: as §1

The target of another experiment is ELF4 (Homo sapiens, UniProt Q99607 1-663). The method, boiled down:
as §1

A further experiment addresses T9, ELK4 (Homo sapiens, UniProt P28324-2 1-405).
T9 sequence: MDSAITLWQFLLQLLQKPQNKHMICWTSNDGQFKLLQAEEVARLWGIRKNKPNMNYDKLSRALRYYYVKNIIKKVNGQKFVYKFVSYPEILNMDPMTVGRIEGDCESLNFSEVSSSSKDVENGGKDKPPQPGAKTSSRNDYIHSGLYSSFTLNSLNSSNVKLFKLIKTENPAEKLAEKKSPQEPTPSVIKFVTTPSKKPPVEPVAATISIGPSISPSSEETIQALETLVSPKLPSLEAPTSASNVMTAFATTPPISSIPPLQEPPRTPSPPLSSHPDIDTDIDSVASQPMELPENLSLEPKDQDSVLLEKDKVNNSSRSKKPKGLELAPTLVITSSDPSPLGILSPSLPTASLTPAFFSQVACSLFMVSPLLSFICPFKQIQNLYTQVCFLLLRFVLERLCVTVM
The method, boiled down: as §1

The next experiment has as its target T10, ETV2 (Homo sapiens, UniProt O00321 1-342).
T10 sequence: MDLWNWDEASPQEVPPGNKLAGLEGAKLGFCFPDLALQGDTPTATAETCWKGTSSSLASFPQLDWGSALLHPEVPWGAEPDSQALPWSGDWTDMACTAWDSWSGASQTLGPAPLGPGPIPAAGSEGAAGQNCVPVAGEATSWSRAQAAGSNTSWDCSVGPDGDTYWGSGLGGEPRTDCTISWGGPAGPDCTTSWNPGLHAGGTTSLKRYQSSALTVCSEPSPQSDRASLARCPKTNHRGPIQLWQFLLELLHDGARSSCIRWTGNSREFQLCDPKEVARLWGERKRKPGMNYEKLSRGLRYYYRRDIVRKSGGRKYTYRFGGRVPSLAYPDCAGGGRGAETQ
The method, boiled down: as §1

The next experiment deals with T11, ELF3 (Homo sapiens, UniProt P78545 1-371).
T11 sequence: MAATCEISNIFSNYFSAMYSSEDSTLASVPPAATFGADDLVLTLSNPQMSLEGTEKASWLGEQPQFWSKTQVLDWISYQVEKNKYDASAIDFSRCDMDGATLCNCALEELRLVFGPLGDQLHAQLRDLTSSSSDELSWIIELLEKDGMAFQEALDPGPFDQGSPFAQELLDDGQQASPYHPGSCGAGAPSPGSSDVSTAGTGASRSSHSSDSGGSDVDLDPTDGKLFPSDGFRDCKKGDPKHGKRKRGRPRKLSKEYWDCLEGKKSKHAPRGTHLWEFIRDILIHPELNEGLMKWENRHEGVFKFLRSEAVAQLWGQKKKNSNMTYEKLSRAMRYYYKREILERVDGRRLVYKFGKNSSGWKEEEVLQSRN
The method, boiled down: as §1

The target of a further experiment is ETV1 (Homo sapiens, UniProt P50549 1-477). The method, boiled down:
as §1

Sequence of ETV5 (P41161 whole entry): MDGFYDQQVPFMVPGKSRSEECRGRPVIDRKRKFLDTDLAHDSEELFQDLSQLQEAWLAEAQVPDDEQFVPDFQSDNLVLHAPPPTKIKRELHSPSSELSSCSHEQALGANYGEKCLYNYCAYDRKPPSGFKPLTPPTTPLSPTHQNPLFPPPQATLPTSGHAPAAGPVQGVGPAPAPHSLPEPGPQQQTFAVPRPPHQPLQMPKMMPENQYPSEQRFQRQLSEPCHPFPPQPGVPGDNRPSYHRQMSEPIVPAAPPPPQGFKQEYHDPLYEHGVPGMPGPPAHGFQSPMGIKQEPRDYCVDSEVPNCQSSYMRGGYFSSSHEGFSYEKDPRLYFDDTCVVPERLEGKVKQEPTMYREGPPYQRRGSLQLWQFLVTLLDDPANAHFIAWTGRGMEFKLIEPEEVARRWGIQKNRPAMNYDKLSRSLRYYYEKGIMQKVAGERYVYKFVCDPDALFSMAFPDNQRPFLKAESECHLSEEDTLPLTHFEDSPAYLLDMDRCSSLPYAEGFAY
Sequence of ELF1 (P32519 whole entry): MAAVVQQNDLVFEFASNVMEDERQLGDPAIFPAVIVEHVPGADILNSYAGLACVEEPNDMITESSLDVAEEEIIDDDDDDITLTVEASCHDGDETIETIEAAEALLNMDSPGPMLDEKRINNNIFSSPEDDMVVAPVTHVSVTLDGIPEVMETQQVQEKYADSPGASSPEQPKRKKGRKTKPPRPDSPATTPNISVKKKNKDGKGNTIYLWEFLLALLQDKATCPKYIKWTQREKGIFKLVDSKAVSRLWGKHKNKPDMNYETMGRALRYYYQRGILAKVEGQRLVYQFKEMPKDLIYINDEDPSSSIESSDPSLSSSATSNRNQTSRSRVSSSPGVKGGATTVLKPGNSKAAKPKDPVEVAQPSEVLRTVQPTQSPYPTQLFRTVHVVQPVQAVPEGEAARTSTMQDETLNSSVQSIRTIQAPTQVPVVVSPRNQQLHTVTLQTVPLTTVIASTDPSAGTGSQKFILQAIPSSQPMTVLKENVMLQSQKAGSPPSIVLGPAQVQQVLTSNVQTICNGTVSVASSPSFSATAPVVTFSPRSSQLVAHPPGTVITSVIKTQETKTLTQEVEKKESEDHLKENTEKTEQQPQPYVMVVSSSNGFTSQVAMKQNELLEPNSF
Sequence of ELF4 (Q99607 whole entry): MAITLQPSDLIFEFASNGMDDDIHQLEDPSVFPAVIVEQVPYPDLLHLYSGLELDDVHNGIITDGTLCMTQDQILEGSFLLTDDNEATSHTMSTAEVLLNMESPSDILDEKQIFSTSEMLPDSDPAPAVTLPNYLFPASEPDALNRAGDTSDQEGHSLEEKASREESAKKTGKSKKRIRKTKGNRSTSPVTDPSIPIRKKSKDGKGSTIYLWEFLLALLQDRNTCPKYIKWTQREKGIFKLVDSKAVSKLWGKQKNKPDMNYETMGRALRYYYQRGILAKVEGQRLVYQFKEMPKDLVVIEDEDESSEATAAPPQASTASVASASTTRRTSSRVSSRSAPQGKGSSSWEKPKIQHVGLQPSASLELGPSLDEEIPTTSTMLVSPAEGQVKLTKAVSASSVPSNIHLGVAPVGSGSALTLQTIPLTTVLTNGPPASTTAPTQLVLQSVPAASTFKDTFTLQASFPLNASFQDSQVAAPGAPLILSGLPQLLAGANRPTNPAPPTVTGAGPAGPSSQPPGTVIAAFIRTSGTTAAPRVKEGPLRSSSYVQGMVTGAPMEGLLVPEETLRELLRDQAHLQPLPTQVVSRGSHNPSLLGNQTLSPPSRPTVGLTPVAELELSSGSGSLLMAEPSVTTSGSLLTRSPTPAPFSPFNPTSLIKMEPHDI
Sequence of ETV1 (P50549 whole entry): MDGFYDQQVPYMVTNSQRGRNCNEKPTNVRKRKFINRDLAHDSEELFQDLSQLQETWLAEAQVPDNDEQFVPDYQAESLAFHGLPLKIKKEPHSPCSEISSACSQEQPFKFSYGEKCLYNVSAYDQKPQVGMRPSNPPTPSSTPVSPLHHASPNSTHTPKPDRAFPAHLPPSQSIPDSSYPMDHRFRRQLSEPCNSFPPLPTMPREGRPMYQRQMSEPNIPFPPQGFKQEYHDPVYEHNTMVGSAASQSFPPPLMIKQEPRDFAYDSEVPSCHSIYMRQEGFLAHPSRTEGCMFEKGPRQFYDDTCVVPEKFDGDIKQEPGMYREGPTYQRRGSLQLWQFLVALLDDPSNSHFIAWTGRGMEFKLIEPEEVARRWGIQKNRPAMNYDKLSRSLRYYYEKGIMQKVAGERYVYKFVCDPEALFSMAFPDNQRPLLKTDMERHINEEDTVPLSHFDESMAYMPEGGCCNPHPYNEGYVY
Sequence of SPIB (Q01892 whole entry): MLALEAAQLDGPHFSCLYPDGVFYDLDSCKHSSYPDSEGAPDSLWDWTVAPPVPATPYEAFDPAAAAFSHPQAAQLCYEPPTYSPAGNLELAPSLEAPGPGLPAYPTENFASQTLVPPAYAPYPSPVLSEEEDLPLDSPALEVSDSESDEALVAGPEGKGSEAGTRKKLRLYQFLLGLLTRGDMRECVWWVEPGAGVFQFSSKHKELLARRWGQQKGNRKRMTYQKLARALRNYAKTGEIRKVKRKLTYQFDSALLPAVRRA

As to CGGAAA, the binding signal with FLI1 is 1.89 fold enrichment (6-mer frequency, TF over GST control); with ELK1, 2.13 fold enrichment (6-mer frequency, TF over GST control); with GABPA it was 1.88 fold enrichment (6-mer frequency, TF over GST control); in the experiment with ERG, 2.63 fold enrichment (6-mer frequency, TF over GST control); with ELF1 it was 1.87 fold enrichment (6-mer frequency, TF over GST control); with EHF it was 2.31 fold enrichment (6-mer frequency, TF over GST control). Moreover, the binding signal in the experiment with SPI1 is 1.89 fold enrichment (6-mer frequency, TF over GST control); with SPIB, 2.22 fold enrichment (6-mer frequency, TF over GST control); with ELK3 it was 2.28 fold enrichment (6-mer frequency, TF over GST control); with FEV, 3.21 fold enrichment (6-mer frequency, TF over GST control); with ETV5 it was 2.32 fold enrichment (6-mer frequency, TF over GST control); with SPIC, 1.94 fold enrichment (6-mer frequency, TF over GST control). Further, the binding signal with ELF4 was 1.84 fold enrichment (6-mer frequency, TF over GST control); in the experiment with ELK4, 1.55 fold enrichment (6-mer frequency, TF over GST control); with ETV2, 2 fold enrichment (6-mer frequency, TF over GST control); in the experiment with ELF3, 2.13 fold enrichment (6-mer frequency, TF over GST control); in the experiment with ETV1, 2.17 fold enrichment (6-mer frequency, TF over GST control).
